Experimental data reported in ChEMBL document CHEMBL3433997, “St. Jude Leishmania screening dataset” (2016).

These molecules were tested against Solute carrier family 2, facilitated glucose transporter member 1 (Homo sapiens) (UniProt P11166) (assay: ST_JUDE_LEISH: Cytotoxicity at 2uM final concentration against transgenic Leishmania Mexicana promastigotes LmGLUT1 that are glucose transport deficient and complemented with the human glucose transporter GLUT1. Activity is measured by DNA content using SYBR green in vitro).
Assay type: functional

Chain of Solute carrier family 2, facilitated glucose transporter member 1 (Homo sapiens) (P11166 whole entry): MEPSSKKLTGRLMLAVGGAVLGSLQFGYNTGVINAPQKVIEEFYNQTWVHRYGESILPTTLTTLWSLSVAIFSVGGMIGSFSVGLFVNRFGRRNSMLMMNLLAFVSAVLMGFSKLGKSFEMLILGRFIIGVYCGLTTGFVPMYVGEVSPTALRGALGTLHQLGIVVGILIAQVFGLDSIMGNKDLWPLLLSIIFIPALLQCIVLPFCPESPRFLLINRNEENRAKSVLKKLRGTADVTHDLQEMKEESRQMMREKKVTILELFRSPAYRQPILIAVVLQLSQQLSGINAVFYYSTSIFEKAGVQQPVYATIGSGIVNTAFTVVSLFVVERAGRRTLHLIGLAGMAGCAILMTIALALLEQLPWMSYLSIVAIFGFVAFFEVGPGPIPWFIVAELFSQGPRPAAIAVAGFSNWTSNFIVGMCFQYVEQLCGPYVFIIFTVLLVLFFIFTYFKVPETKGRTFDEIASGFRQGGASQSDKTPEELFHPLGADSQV

Row | Structure (SMILES) | inhibition [%]
1 | CCNc1cc(C(=O)N[C@@H](Cc2ccccc2)[C@H](O)CNC2(CC(C)C)CC2)cc(N2CCCCS2(=O)=O)c1 | -1.54
2 | COc1cccc2c(NCCNc3ccnc4c(OC)cccc34)ccnc12 | 6.77
3 | CCCCCN1CCCN(Cc2cccc(NC(=O)c3cc4ccccc4s3)c2)CC1 | 1.99
4 | O=C(C=Cc1ccc(-c2ccccc2)cc1)N1CCC(CCN2CCC(c3c[nH]c4ccccc34)CC2)CC1 | 2.14
5 | O=S(=O)(c1ccc(Cl)cc1Cl)N1CCCCC(c2ccc(C(F)(F)F)cc2)=N1 | 0.38
6 | CC(C)CCn1c(Sc2ccc(C#N)c([N+](=O)[O-])c2)nnc1-c1cccc(Cl)c1 | 9.63
7 | COc1ccccc1-c1nc2c(ccc3nc(N)nc(N)c32)[nH]1 | 49.5
8 | Cc1cc(CN2CCC(Nc3ncc(-c4ccsc4)c4nc(C(F)(F)F)ccc34)CC2)no1 | 5.49
9 | CN=C(Nc1c(Cl)cccc1Cl)N(C)C | 2.85
10 | COc1ccc(-c2ccc(NC(=O)c3cccc(C#N)c3)cc2)cc1CN1CCC(O)CC1 | -0.68
11 | CCCCC([C@@H](Cc1ccc2ccccc2c1)C(=O)N[C@H](C(=O)NC)C(C)(C)C)N(O)C=O (stereo not given in full) | 0.96
12 | COc1cccc(NC(=O)Cn2c(C)c(C#N)c3ccccc32)c1 | 3.53
13 | COc1cccc(CN2CCC(N3CCc4cc(NC(=O)c5cc(C)on5)ccc43)C2)c1OC (stereo not given) | 1.63
14 | O=C(NC1CC1)c1ccc(Cn2c(SCc3cccc([N+](=O)[O-])c3)nc3ccccc3c2=O)cc1 | 1.19
15 | Oc1c(C(Nc2nc3ccccc3s2)c2ccc(OC(F)F)cc2)ccc2cccnc12 (stereo not given) | 4.38
16 | COc1cc(OC)c2c(C)cc(NCCCn3ccnc3)nc2c1 | 2.59
17 | COc1ccc(NC(=O)c2ccc(-c3nc(-c4ccccc4)cs3)cc2)cc1N1CCN(C)CC1 | 9.73
18 | NC(=O)c1ccc(NCC(=O)Nc2cccc(-c3cccc(-c4nc5cc(C(F)(F)F)ccc5[nH]4)c3)c2)cc1 | 3.23
19 | COc1ccc(N2CCN(CCCN3CCN(C(=O)c4ccc(/C=C/c5ccc(Cl)c(Cl)c5)cc4)CC3)CC2)c(OC)c1 | 6.35
20 | CC(C)(C)c1ccc(CNCCOc2ccc(Nc3nnc(-c4ccc(-c5ncc[nH]5)cc4)o3)c3ccccc23)cc1 | 2.98
21 | O=C(Nc1cccc(-c2ccc(CN3CCCC3)cc2)c1)c1cccc(F)c1 | -0.49
22 | CC(CN(C)C)C(=O)Nc1cccc(-c2cccc(-c3nc4ccccc4[nH]3)c2)c1 (stereo not given) | -0.1
23 | O=C(Nc1ccc(CC(=O)N2CCc3cc(Cl)c(N4CCN(C/C=C/c5ccccc5)CC4)cc32)cc1)Nc1cccc([N+](=O)[O-])c1 | 1.73
24 | CCOc1ccc(C(=O)Nc2cc3c(c(C(F)(F)F)c2)CCNC3)cc1Cl | 7.38
25 | Cc1cccc2nc(-c3cccc(-c4cccc(NC(=O)NCc5ccccc5)c4)c3)[nH]c12 | 3.73
